{"source": "paper PMC12136788", "binders": {"B1": {"name": "186301657_186302230_1024_CDS_ENSG00000090520_ENST00000265028|human|control|control (ssRNA)", "RNA": "GGGAGUUCUACAGUCCGACGAUCGGAAAUAUGUACCUUGUGACCAUCCAAGUGAGUAAUAUCCAUCUCAAAGCCAACCAGUGACUCAACUAAUGAGAUUGUCACAUUUGUGUACAAAUCAUCUCCUCUCCUUUCAAAUAUUGGCAACAGAGGAUUGAGCAUCA"}, "B2": {"name": "12963335_12971236_673_CDS_ENSG00000085415_ENST00000262124|human|control|control (ssRNA)", "RNA": "GGGAGUUCUACAGUCCGACGAUCAUAUUCAAAAAUCUGAACCUUGGCCAUUGCGUUGGGGCUACUGUCAUCACUUCCUACGGCGAUCAUGGGGGAAUGAGCACGAGAGCUUGAAGGGUUCCAAGAAAUACAACUACAGCUUAGCAACAGAGGAUUGAGCAUCA"}, "B3": {"name": "chr1:154966221:154966222:+_ENSMUSG00000042751_ENSMUST00000043313|mus_mus|FALSE|FALSE (ssRNA)", "RNA": "GGGAGUUCUACAGUCCGACGAUCUGCAACUCGAAUGCAGUUUUUAUUGAGUUGACUUCCAUAAAGCAAAUCUCACUCUUAAAUUAGCAGAUAUGAUUUUUUAAAAAAUUAAAAAAAAAAAAGCUUCCUCCUCCCCAUUCCAACCAACAGAGGAUUGAGCAUCA"}, "B4": {"name": "chr16:67134085:67134086:+_ENSG00000067955_ENST00000412916|hu_hu|FALSE|FALSE (ssRNA)", "RNA": "GGGAGUUCUACAGUCCGACGAUCCUGAAUUGACUGUGUCAGUUUUUCACCCUUUAAAAUAAUGCCAUUUAAUGAUAAAAUACAUUUUUCAAAAAUUCAGAAAUGUAGUAACAUUUAAUAAAUGUGACCAUGAAAAAUAUUUGUCAACAGAGGAUUGAGCAUCA"}, "B5": {"name": "chr16:67134085:67134086:+_ENSG00000067955_ENST00000412916|hu_mus|FALSE|FALSE (ssRNA)", "RNA": "GGGAGUUCUACAGUCCGACGAUCGAAUUGACCAUGUCAGUUUUUAAAAUUUUCUAAAAUAAUGCCAUUUUAUGAUAAAAUACAUUUUUGCAAAAAUUCAGAAAUGUAGUAACAUUUAAUGAAUACGACCACGGAAAGUAUUGUCAACAGAGGAUUGAGCAUCA"}, "B6": {"name": "chr5:6374476:6374477:-_ENSG00000133398_ENST00000255764|hu_mus|FALSE|FALSE (ssRNA)", "RNA": "GGGAGUUCUACAGUCCGACGAUCUAGGCUUUUAAAUUUCUUCAUUGUGUCGAUCUUGCCCUUGACUUGCUCGUUUUUAGCUAGAGCCCUCUCCAGGCAUUCUUUGGUGUAGAGCUGGGGAUUCCGACCUUGAUCAAUGUAUUCCAACAGAGGAUUGAGCAUCA"}, "B7": {"name": "117884203_117884323_1758_3pUTR_ENSG00000047932_ENST00000052569|human|control|control (ssRNA)", "RNA": "GGGAGUUCUACAGUCCGACGAUCAAAUUGCUUUACAUGCAAUAGCUAAUUAUGGUCUACCACAGAAAACAGGGUGUUUUAUGCAUUGAGAAUUGUUCACAUGAAGCCCUGAGGUACCCGCCUUUCAUUUAGGCAACAAACAGCCAACAGAGGAUUGAGCAUCA"}, "B8": {"name": "48376308_48376428_337_CDS_ENSMUSG00000031558_ENSMUST00000170109|mouse|control|control (ssRNA)", "RNA": "GGGAGUUCUACAGUCCGACGAUCGGGCACACUGCGCAGUGCCAGCCCAUGACAGUCCACCGUGCUGCCUGAACAGGAGCACUGGGCCGGGCACGCCUGCGGCGCCACCUUGUUCAAGAUCGACAACACUAACCCCAGCGAUAGCAACAGAGGAUUGAGCAUCA"}, "B9": {"name": "chr7:126859785:126859786:-_ENSMUSG00000030942_ENSMUST00000033236|mus_hu|FALSE|FALSE (ssRNA)", "RNA": "GGGAGUUCUACAGUCCGACGAUCUAUAUUACACACAAAUGUUAAAAAAAAAAAAAAAAAACAGACAUAAACAAGAAAAUCACAAAAGUACAAAAACUUCACUAAACAAUUCACUUCUAACCUACAUGAUCCACAUUUUUGCAACAACAGAGGAUUGAGCAUCA"}, "B10": {"name": "chr5:92873050:92873051:-_ENSMUSG00000029426_ENSMUST00000031377|mus_hu|FALSE|FALSE (ssRNA)", "RNA": "GGGAGUUCUACAGUCCGACGAUCCAGCACCCAACAACAACAAAAUUACUAUACAAGGGUUUAUUAAAUACUUGCUAGACACAUAAAAGAACAAUUUCAGAGCCCACAUGAUUUUAUAAAGCUUAAUGGCCAGCCAUGUCAGCCCAACAGAGGAUUGAGCAUCA"}, "B11": {"name": "chr16:57153313:57153314:+_ENSMUSG00000022752_ENSMUST00000166897|mus_mus|motif|central (ssRNA)", "RNA": "GGGAGUUCUACAGUCCGACGAUCCAAAAAAAAUUAAAAAGGAUUAAUUGAAUACAAAAGAAGUAUAUUUUACAGCACUUACGGUGUUAAAAACUAACAUACUAUAAAAUACUCACAUAUUAUACAAACAGCUAUAAAAAAACACAACAGAGGAUUGAGCAUCA"}, "B12": {"name": "chr14:102516957:102516958:+_ENSG00000197102_ENST00000360184|hu_hu|FALSE|FALSE (ssRNA)", "RNA": "GGGAGUUCUACAGUCCGACGAUCAGCUCAGACCUUCCAAAUAUUUUAAAAAUGAAUAAAUGUUAAAUACCAACUUUCACUAUUACAGAAAGGGGCAGCUAGAAAAGUUUACUCUGUGCACAAGACUGCGACACCCCGCUCGUACAACAGAGGAUUGAGCAUCA"}, "B13": {"name": "chr5:92873050:92873051:-_ENSMUSG00000029426_ENSMUST00000031377|mus_hu|motif|central (ssRNA)", "RNA": "B10 RNA with U75G, A76G"}, "B14": {"name": "chr1:60041781:60041782:+_ENSMUSG00000041040_ENSMUST00000036540|mus_hu|FALSE|FALSE (ssRNA)", "RNA": "GGGAGUUCUACAGUCCGACGAUCAAGUUUACAAUAGUAAAGUAAAUGCAGUAGUGGCAAAUUUUCUUUUAUUUUCCUUCACAAAAGAAAAUCUUUAUAACCCAGUCCUAGUCUUGGACAUAGUGAAAGCUAUAAAUUCUGACUCAACAGAGGAUUGAGCAUCA"}, "B15": {"name": "chr16:57153313:57153314:+_ENSMUSG00000022752_ENSMUST00000166897|mus_mus|FALSE|FALSE (ssRNA)", "RNA": "B11 RNA with G82U, G83A"}, "B16": {"name": "chr4:154931852:154931853:+_ENSMUSG00000029064_ENSMUST00000030940|mus_mus|FALSE|FALSE (ssRNA)", "RNA": "GGGAGUUCUACAGUCCGACGAUCUUUUAUUGUAGUAUUUCCUUUUAAAAUUGGACCAACCCAAAACAAAAUGAAACCAAAAAAACAAAAACAAAACAAAAUAACAAAAUAAACCAAAAACAAUGGCCCCAGAAAAAAUGCACACAACAGAGGAUUGAGCAUCA"}, "B17": {"name": "57609423_57609543_1342_3pUTR_ENSG00000101166_ENST00000355937|human|control|control (ssRNA)", "RNA": "GGGAGUUCUACAGUCCGACGAUCACUAAGUUACAAAACUUGGGCAAAUCAAUACAGUACUCUUUUAUAAUGAAACCAUACUUUUGUUGGAGUCAUGUUACUUUAGUGAUAAUUUUCACUCCAAAAAUAUUUAAGUACCAAAUCCAACAGAGGAUUGAGCAUCA"}, "B18": {"name": "chr5:40767622:40767623:-_ENSG00000132356_ENST00000397128|hu_mus|hu_hu_hu_mus_False|38_48 (ssRNA)", "RNA": "GGGAGUUCUACAGUCCGACGAUCAUCUUUUAUUGCGGCCCUCUUCAUGGGAUCCACCUGCAGCAUAUGUUUCAAAAGGCUGAUUACAGAAGGAUUUAAAUAUUGAGGGGUAUAAAAGAUCCCAUCACAUAUCUUCUUAAAAAGCAACAGAGGAUUGAGCAUCA"}, "B19": {"name": "chr8:13147844:13147845:+_ENSMUSG00000031446_ENSMUST00000016680|mus_mus|FALSE|FALSE (ssRNA)", "RNA": "GGGAGUUCUACAGUCCGACGAUCAAUAUUAACAAUUUGUAGACACAAUGAACUUAAAAAUAAGAAGUAGAAAUAGAAAUCUAUUUGGUCUUUCAGAGACCACAUCAUAGAACUCAUAAAUGAAAAUGUACAAAUAUAGAAAUGCAACAGAGGAUUGAGCAUCA"}, "B20": {"name": "chr15:63448706:63448707:-_ENSG00000185088_ENST00000411926|hu_hu|FALSE|FALSE (ssRNA)", "RNA": "GGGAGUUCUACAGUCCGACGAUCUGAUCUUGUAGCAACCUGGACAUUUUACAUCCAUAAAGUAAGAAUUUGGACUUUGUACUAGGCGUUUCUUUUUAUGUUUUUUCUUUUCCUCUUCCAAGGACGGAUGUAGUAAAUCUCUAGCAACAGAGGAUUGAGCAUCA"}, "B21": {"name": "chr15:51674161:51674162:-_ENSMUSG00000022312_ENSMUST00000022925|mus_mus|motif|central (ssRNA)", "RNA": "GGGAGUUCUACAGUCCGACGAUCCUGAACAACCUCAGUGCCUUGUCCUUCUUCUUGAUAAUGUUUGAUUAUCUUUAAUACGGCCAGGCCGUCGAUCUGCACCUGCUUCACGGCCGAAUCUCCGGAGCCGCCUUUGCCUUUGCCCAACAGAGGAUUGAGCAUCA"}, "B22": {"name": "109540647_109541272_703_CDS_ENSG00000076248_ENST00000242576|human|control|control (ssRNA)", "RNA": "GGGAGUUCUACAGUCCGACGAUCACGAACCGUGAGGACAGCGUUGAGAAGGAGAACACCUUGCUUGGCCCACCCAGAUAAAUCUCCAUGGCCAGGAUGAACAAAAUCCUCUAUGUCUGUAGACAACUCUUUAUAAAUGUUCUCCAACAGAGGAUUGAGCAUCA"}}, "note": "Where a chain is given by its changes, count along the chain named. The full ranking holds about 24,000 sequences; the median of “enrichment r” is about 0.99, and the highest 2% start at about 3.7. The full list was thinned out, with the highest values kept by preference.", "data": [{"target": "T1, UNK ZnF1-3 (human, UniProt Q9C0B0 31-174)", "T1 sequence": "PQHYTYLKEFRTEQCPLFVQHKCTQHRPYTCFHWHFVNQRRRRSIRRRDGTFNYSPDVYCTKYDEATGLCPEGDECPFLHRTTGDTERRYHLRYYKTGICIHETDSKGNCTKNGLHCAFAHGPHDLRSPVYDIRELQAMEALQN", "experiment": "nsRBNS (natural sequence RNA bind-n-seq); RBNS binding buffer (assumed for nsRBNS): 25 mM Tris pH 7.5, 150 mM KCl, 3 mM MgCl2, 0.01% Triton X-100, 500 ug/ml BSA, 20 U/ml SUPERase-In, 4 C; UNK is unkempt and MSI1 is Musashi-1; names of the RNAs are library labels; protein concentration not given here; high values mean tight binding", "units": {"binding signal": "enrichment R"}, "values": [{"binder": "B1", "binding signal": 0.986}, {"binder": "B2", "binding signal": 2.14}, {"binder": "B3", "binding signal": 3.32}, {"binder": "B4", "binding signal": 0.889}, {"binder": "B5", "binding signal": 4.09}, {"binder": "B6", "binding signal": 0.465}, {"binder": "B7", "binding signal": 1.15}, {"binder": "B8", "binding signal": 0.634}, {"binder": "B9", "binding signal": 10.5}, {"binder": "B10", "binding signal": 3.35}, {"binder": "B11", "binding signal": 3.65}, {"binder": "B12", "binding signal": 3.32}, {"binder": "B13", "binding signal": 4.28}, {"binder": "B14", "binding signal": 0.593}, {"binder": "B15", "binding signal": 11.1}, {"binder": "B16", "binding signal": 3.7}, {"binder": "B17", "binding signal": 0.487}, {"binder": "B18", "binding signal": 1.64}, {"binder": "B19", "binding signal": 3.41}, {"binder": "B20", "binding signal": 0.655}, {"binder": "B21", "binding signal": 0.51}, {"binder": "B22", "binding signal": 1.34}]}]}
